Pf apPOL block = Pf-apPOL DNA polymerase inhibition; AID 1794808; 0.25% of 210,000 active; inhibition, % at 10 µM; Recombinant Pf-apPOL, molecular beacon fluorescence, 1.5 h
mHTT CaM bind = mHTT-calmodulin interaction abrogation. inhibition, % at 15 µM. P42858. 3.6% of 190,000 active. AID 1671202. AlphaScreen His-mHTT/GST-CaM binding, luminescence
A number is an active result; n = inactive; x = not tested or not shown; + = active, no number. The list is not random: actives were taken first. Their share in the collection is about 3.6%. Rule as the data show it: active = inhibition above about 50%; inactive = the rest.

SMILES | Pf apPOL block | mHTT CaM bind
COc1ccccc1N1CCN2c3ccccc3CC(C(=O)NC3CC3)C2C1 (centres undefined) | n | n
COc1ccc(-c2cn3ccn(-c4cc(F)cc(F)c4)c(=O)c3n2)cc1OC | n | n
O=C(Nc1ccc(F)c(Cl)c1)N1CC2CCCN2c2ccccc21 (centres undefined) | n | n
Cc1ccc(Cc2c(C)nc3nc(SCC(=O)NC4CC4)nn3c2C)cc1 | n | n
O=C(NC1CC2CC1N(S(=O)(=O)c1ccc3c(c1)OCCO3)C2)c1cccs1 (centres undefined) | n | n
c1cncc(-c2noc(COC3CCN(Cc4ccsc4)CC3)n2)c1 | n | n
COc1ccc(C(=O)C=Cc2ccc(OC)c(OC)c2)c(OC(=O)c2ccco2)c1 | n | n
CC(=O)Oc1ccc2c(=O)c(Oc3ccccc3Br)c(C(F)(F)F)oc2c1 | n | 52
COc1ccccc1N=C1SC(C(=O)Nc2ccc(C)c(Cl)c2)CC(=O)N1C (centres undefined) | n | n
COc1cc(/C=C2\C(=O)ON=C2C)cc(Cl)c1OCc1ccccc1 | n | 91.0
COc1ccc(-c2ccc(CN3C(CC(C)C)C(=O)N(Cc4cn(CCC5OCCO5)nn4)CCS3(=O)=O)cc2)cc1OC (centres undefined) | n | n
COc1cc2c(cc1OC)C(COc1ccc(F)cc1)N(C(=O)c1cccc(F)c1)CC2 (centres undefined) | n | 76
COc1ccc(S(=O)(=O)CCC(=O)Nc2ccc(OC(F)(F)F)cc2)cc1 | n | n
c1ccc(CCNc2ncnc3ccccc23)cc1 | n | n
COc1ccccc1CC(=O)N1CCC2(CC1)Nc1cccnc1NC2=NC1CCCC1 | n | n
Cc1cccc(CNC(=O)c2nn(C)c3c2CN(C(=O)C2CC2)CC3)c1 | n | n
COc1ccccc1C1CC(c2ccccc2F)=NN1C(=O)CN1CCCCC1 (centres undefined) | n | n
CCC(=O)NC(c1ccc2c(c1)OCO2)c1cc(Cl)c2cccnc2c1O (centres undefined) | n | 96
Cc1cccc(C(=O)N2CCc3c(c(C(=O)NCc4ccccc4)nn3C)C2)c1 | n | 88.3
Cc1ccc(C2CC(c3cccn3C)=NN2C(=O)CN(C)C(=O)C(C)C)cc1 (centres undefined) | n | 62.1
CC12COc3ccccc3C1c1sc(=O)[nH]c1SC2 (centres undefined) | n | n
CCN(CC)CC(=O)N1c2ccccc2Sc2ccc(Cl)cc21 | n | n
CC(C)NC(NC(=O)c1ccco1)C(Cl)(Cl)Cl (centres undefined) | n | n
Nc1nonc1/C(=N\O)N1CCN(c2ccc(Cl)cc2[N+](=O)[O-])CC1 | n | +
CC(=O)Nc1cc(C(=O)NC2CCCC(C)C2C)ccc1S(=O)(=O)c1ccc(Cl)cc1 (centres undefined) | 71.4 | n
SMILES | Pf apPOL block | mHTT CaM bind
COc1ccc(-c2csc(Nc3cccc(C(=O)O)c3)n2)cc1 | n | n
CCOc1ccc(Nc2cc(C)nc3ccc(Cl)cc23)cc1 | n | n
Brc1ccc2[nH]c3nc4ccccc4nc3c2c1 | n | n
O=C(c1ccoc1)N1CCCC(c2nncn2Cc2ccccc2)C1 (centres undefined) | n | n
C=C(C)CN(CC)Cc1ccc(O)cc1 | n | n
Cc1ccc(F)cc1S(=O)(=O)N1CCC2(C1)C(=O)Nc1ccccc12 (centres undefined) | n | n
O=C(O)c1ccc(NC2=CC(=NS(=O)(=O)c3ccccc3)c3ccccc3C2=O)cc1 | n | 62.0
O=C(CSc1nnc2n1CCN2c1ccc(F)cc1)NCC1CCCO1 (centres undefined) | n | n
O=c1oc2cc(Cl)c(Cl)cc2cc1-c1nc(C2CC2)cs1 | n | n
Cc1ccc2[nH]cc(CCNC(=O)C3CCN(c4ccc(N5CCCCC5)nn4)CC3)c2c1 | n | 77.8
CCOc1ccc(NC(=O)N2CC(=O)N3CCc4ccccc4C3C2)cc1 (centres undefined) | n | n
CCC(C)NC(=O)N1CCC2(CC1)Nc1cc(F)ccc1-n1cccc12 (centres undefined) | n | n
Oc1cccc(Nc2nc(-c3ccccc3)cs2)c1 | n | n
Cn1ccc2c(N3CCCC3)cc3c(c21)C1CCC3O1 (centres undefined) | n | n
CC(=O)c1cccc(NC(=O)CN(C)S(=O)(=O)c2ccc(Br)s2)c1 | n | n
CCN(CC)c1ccc(NC2=C(n3nnc4ccccc43)C(=O)c3ccccc3C2=O)cc1 | n | 70
COc1ccc(CCN2COc3ccc4c(c3C2)OC(=Cc2cccnc2)C4=O)cc1 | n | n
COc1cccc(NC(=O)CN2CCN(C3c4ccccc4-c4ccccc43)CC2)c1 | n | n
Cn1nc(C(=O)NCc2ccccc2)c2c1CCN(C(=O)c1ccc(F)cc1)C2 | n | n
O=C(NCC1(O)CCCC1)c1cnccn1 | n | n
Cc1cc(OCC(O)CN2CCN(Cc3ccc4c(c3)OCO4)CC2)ccc1Cl (centres undefined) | n | 90.2
CCCOc1ccc(C(Nc2ccccn2)c2ccc3cccnc3c2O)cc1 (centres undefined) | n | 97.0
Cc1[nH]c2ccccc2c1C(c1ccco1)c1c(C)[nH]c2ccccc12 | n | 55.0
COc1ccc2nc(SC(=O)c3ccccc3)nc(C)c2c1 | n | 100.0
COCCN(CCOC)Cc1c(O)ccc2c1OC(=Cc1ccc(Cl)cc1)C2=O | n | n
SMILES | Pf apPOL block | mHTT CaM bind
O=C1NC(=O)/C(=C/c2ccc(OCc3ccc(I)cc3)cc2)N1 | n | n
CCN(CC)c1ccc(Nc2nc(-c3ccncc3)cs2)cc1 | n | 85
COc1cccc(Nc2nc(-c3ccccc3)cs2)c1 | n | 62
CC1=NN(c2ccc(C)c(C)c2)C(=O)/C1=C/c1ccc(N(C)C)c([N+](=O)[O-])c1 | n | n
c1cncc(C(N2CCOCC2)N2CCOCC2)c1 | n | n
CC(C)(C)C1CCc2c(sc3c2C(=O)NC(c2ccc(O)c([N+](=O)[O-])c2)N3)C1 (centres undefined) | n | 59.0
CCOc1cc(C(Nc2ccccn2)c2ccc3cccnc3c2O)ccc1OC (centres undefined) | n | 100
CCc1ccc(-c2csc(Nc3cccc(OC)c3)n2)cc1 | n | 67
O=c1[nH]c2c(s1)C1c3ccccc3OC3CCCC(S2)C31 (centres undefined) | n | 52
CC1CCCN(C(=O)COc2ccc(Cl)cc2)C1 (centres undefined) | n | n
Cc1ccc(C(Nc2ccccn2)c2ccc3ccc(C)nc3c2O)cc1 (centres undefined) | n | 72.0
Cc1ccn2c(NC(=O)CC(C)C)c(-c3ccccc3C)nc2c1 | n | n
O=[N+]([O-])c1ccc(/C=C/CNc2cccc(F)c2)o1 | n | 59
Cc1nnc(-c2ccccn2)[nH]c1=O | n | x
CC(C)N1C(=O)C(C)(C(=O)NCc2ccc3c(c2)OCO3)Oc2cccnc21 (centres undefined) | n | n
CCCC(=O)NC(C)c1nc2ccccc2n1Cc1ccccc1F (centres undefined) | n | n
COc1ccc(-c2ccc(/C=C/c3cc(C(F)(F)F)[nH]c(=O)n3)o2)cc1Cl | n | 99
CCOC(=O)CC1C(=O)NCCN1C(=O)CCCC(=O)O (centres undefined) | n | n
CC1(C(=O)O)COC(c2ccc([N+](=O)[O-])cc2)OC1 (centres undefined) | n | n
CC(C)CC1C(=O)N(Cc2cn(CCC3OCCO3)nn2)CCS(=O)(=O)N1Cc1ccc(-c2ccc(Cl)c(Cl)c2)cc1 (centres undefined) | n | 72
Cc1ccc2[nH]c3nc(NN)nnc3c2c1 | n | n
COCc1nnc(NC(=O)COc2ccc(Br)cc2C(C)(C)C)s1 | n | n
CC(=O)Nc1cc(C(=O)NC(C)C)c2ccc(C)nc2c1 | n | n
C=CCn1c(=O)c(C(=O)Nc2ncccc2C)c(O)c2ccccc21 | n | 98
Cc1ccc2nc(NC(=O)CN3C(=O)c4ccccc4C3=O)sc2c1 | n | n

Screening data (PubChem BioAssay)
